Screening results from PubChem BioAssay.
Mtb bLac sens = beta-lactam sensitization of Mtb H37Rv | M. tuberculosis H37Rv growth with meropenem, percent inhibition | inhibition, % at 25 µM | 0.27% of 330,000 active; call rule not given here;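 note: growth measured after seven days incubation then overnight dye step; 0% = bacteria only wells and 100% = bacteria with antibiotic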
CCHF vOTU inh-1 = blocks the CCHF virus ovarian tumor domain protease; 0.55% of 370,000 active; inhibition, % at 11.5 µM; CCHFV vOTU protease, Pep-AMC fluorescence; note: 0% = vehicle wells with enzyme and 100% = no enzyme wells
GDH-TPI counter = inhibits GDH-TPI coupling enzymes, artifact for Mtb FBA screen; GDH-TPI coupled enzyme counterscreen, NADH absorbance; inhibition, % at 4.8 µM; 1.2% of 360,000 active; AID 588335;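 note: 0% = DMSO wells and 100% = wells lacking the enzyme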
RecA intein inh = blocks M. tuberculosis RecA intein splicing | P9WHJ3 | cell-free RecA intein splicing, fluorescence | inhibition, % (test concentration not listed) | 0.75% of 290,000 active; in the data active = inhibition above about 30%; inconclusive = no clear call, values can overlap the other calls;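 note: 0% = vehicle wells and 100% = reference inhibitor control wells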
Target sequence (P9WHJ3 whole entry, looked up): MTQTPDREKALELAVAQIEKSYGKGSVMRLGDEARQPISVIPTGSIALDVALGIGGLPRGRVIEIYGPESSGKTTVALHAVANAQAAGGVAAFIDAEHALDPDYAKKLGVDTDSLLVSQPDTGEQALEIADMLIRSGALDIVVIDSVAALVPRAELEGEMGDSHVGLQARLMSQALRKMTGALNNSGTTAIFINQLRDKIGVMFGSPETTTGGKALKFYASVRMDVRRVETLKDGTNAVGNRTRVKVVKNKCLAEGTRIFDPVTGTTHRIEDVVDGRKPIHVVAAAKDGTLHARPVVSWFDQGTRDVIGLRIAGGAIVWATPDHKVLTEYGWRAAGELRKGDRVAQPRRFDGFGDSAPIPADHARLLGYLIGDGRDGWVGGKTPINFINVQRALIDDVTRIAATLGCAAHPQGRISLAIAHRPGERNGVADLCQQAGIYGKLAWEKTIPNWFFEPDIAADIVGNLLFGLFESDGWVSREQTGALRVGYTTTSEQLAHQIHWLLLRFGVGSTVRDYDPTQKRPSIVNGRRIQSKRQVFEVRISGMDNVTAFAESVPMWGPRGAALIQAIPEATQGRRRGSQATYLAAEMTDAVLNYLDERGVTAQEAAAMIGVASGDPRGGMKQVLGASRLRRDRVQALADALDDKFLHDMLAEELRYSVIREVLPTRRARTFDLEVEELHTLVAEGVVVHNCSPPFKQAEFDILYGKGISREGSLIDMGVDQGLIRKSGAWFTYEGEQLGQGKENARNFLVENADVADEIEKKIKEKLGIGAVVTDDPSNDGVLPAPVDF
FBA Mtb inh = inhibits M. tuberculosis FBA enzyme; P9WQA3; purified M. tuberculosis FBA, fluorescence read-out; inhibition, % at 1 µM; 2.3% of 360,000 active; in the data active = inhibition above about 27%;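 note: 0% = vehicle and 100% = reference inhibitor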
CCHF vOTU inh-2 = confirmation of CCHF virus vOTU protease inhibitors | shares compounds with CCHF vOTU inh-1 | Recombinant CCHFV vOTU, Pep-AMC fluorescence | inhibition, % at 11.5 µM | 17% of 1,900 active
* hit, by the source's call; ? = inconclusive; nt = no result shown. Most compounds without a hit are left out; they make up all but 4.2% or so of the library. Cut-off read from the data, not from the text of the source, unless noted: active = inhibition above about 30%; inactive = the rest.

SMILES	Mtb bLac sens	CCHF vOTU inh-1	GDH-TPI counter	RecA intein inh	FBA Mtb inh	CCHF vOTU inh-2
Cc1onc(-c2ccccc2)c1C(=O)N/N=C/c1ccc(O)c([N+](=O)[O-])c1	-0.5	33.0*	34.9*	-1.6	-7.2	-11.3
CCOc1cc(/C=N/Nc2nnc(C)n2N)ccc1OC(C)=O	2.7	85.7*	-33.0	-3.1	-38.3	-13.0
Cc1ccc(Cl)cc1NC1=C/C(=N\S(=O)(=O)c2cccs2)c2ccccc2C1=O	99.7	95.9*	9.9	-0.7	0.2	95.4*
O=C1NC(Cc2ccc(O)cc2)c2nc3cc(F)c(F)cc3c(=O)n2-c2cc3ccccc3cc21 (stereo unspecified)	nt	29.9*	7.2	nt	-1.4	-17.3
Nn1c(SCc2cccc3ccccc23)nnc1-c1cc(-c2ccc(F)cc2)n[nH]1	nt	5.3	nt	nt	nt	nt
CSC1=N/C(=C\c2ccc(C)s2)C(=O)S1	3.6	-4.8	-0.7	-3.1	-2.5	nt
O=C(CSc1nnc(COc2ccccc2)n1-c1ccc(Cl)cc1)Nc1ccccc1-c1ccccc1	nt	9.7	nt	nt	nt	nt
CCOc1ccc2nc(NCCNC(=O)c3cc(OC)c(OC)c(OC)c3)c(C#N)cc2c1	-4.7	-16.6	-8.1	-86.1	0.9	nt
Brc1ccc(-c2cn3ccccc3n2)s1	21.5	9.6	4.1	3.4	3.1	nt
CC[C@H](CCCc1ccccc1OC)CCS(=O)(=O)N(C)C	nt	7.8	nt	nt	nt	nt
COc1ccc(/C=N/NC(=O)c2ccc(COc3ccccc3Cl)o2)cc1	-7.8	16.4	25.4	0.5	0.7	nt
O=C(COc1ccc2c3c(c(=O)oc2c1)CCCC3)N1CCN(c2ccc(F)cc2)CC1	-4.9	8.9	5.6	0.4	3.8	nt
N/C(=N\C(=O)OCc1ccccc1)N(CC#CC1=CCCCC1)CC1CC1	nt	10.3	nt	nt	nt	nt
CCCCOCCCNC(=O)C[C@H]1C[C@@]2(C(=O)OC)C(=C[C@H](C(C)C)O[C@@H]2C2CC2)N(CCC2=CCCCC2)C1=O	nt	39.4*	nt	nt	nt	6.3
CCCSc1nc(-c2ccccc2)cc(C(F)(F)F)c1C#N	-2.8	nt	-13.1	1.6	1.6	nt
Clc1cccc(CNc2ccn3nc(-c4ccco4)cc3n2)c1	nt	3.4	8.9	nt	12.8	nt
Cc1cc(NC(=O)CCC(=O)N(c2ccccc2)C(C(=O)NC2CCCC2)c2ccccc2)no1 (stereo unspecified)	-4.8	18.5	-5.8	-0.5	5.8	nt
CC(C)(C)NC(=O)Cn1nc(C(F)(F)F)c2c1CCCC2	0.9	-8.1	-3.5	0.1	-8.4	nt
CC1OC(CC(=O)O)CC2=C1C(=O)c1c(O)cccc1C2=O (stereo unspecified)	nt	92.9*	12.1	nt	-1.7	98.2*
Cc1ccc(C(=O)/C=C/Nc2cccc([N+](=O)[O-])c2)o1	0.0	2.4	18.6	-1.2	-3.5	nt
Cc1ccc(S(=O)(=O)/N=C2\C=C(NS(=O)(=O)c3ccccc3)C(=O)c3ccccc32)cc1	nt	51.3*	17.3	nt	-2.0	29.1
Cc1ccc(C(=O)OCC(=O)Nc2cc(C(C)(C)C)nn2-c2ccccc2)c(O)c1	-6.2	33.0*	2.4	1.4	5.2	-5.6
Cc1cc(C)nc(SCC(=O)N/N=C/c2cccn2-c2cccc(C(F)(F)F)c2)n1	5.3	30.1*	17.9	1.9	-3.1	2.2
CC(C)CS(=O)(=O)C1=NN2C(=N)/C(=C\c3ccc(OC(=O)c4ccco4)cc3)C(=O)N=C2S1	97.7	37.1*	33.8*	40.1*	-2.4	5.0
CC1(OC(=O)C2CCCC2)C(=O)C=C2C=C(c3ccsc3)N(CCCCO)C=C2C1=O (stereo unspecified)	-0.5	30.1*	10.2	9.8	-2.4	34.5*
SMILES	Mtb bLac sens	CCHF vOTU inh-1	GDH-TPI counter	RecA intein inh	FBA Mtb inh	CCHF vOTU inh-2
CN1Cc2c(N3CCOCC3)nc3sc(C(=O)c4ccc(Br)cc4)c(N)c3c2CC1(C)C	98.5	7.8	17.6	1.6	-0.7	nt
O=C(COC(=O)COc1ccccc1Cl)Nc1ccccc1OC(F)F	-6.2	32.6*	9.2	1.6	-4.2	-3.3
COc1ccc(Cc2nc(-c3cccs3)no2)cc1OC	2.4	30.6*	0.9	3.3	-1.3	-10.9
COc1ccc(Nc2ncnc3c2oc2ccccc23)cc1	-0.5	33.0*	6.2	1.3	0.7	-3.8
COc1ccc(/C=C2\SC(=O)N(CCNC(=O)C3=COCCO3)C2=O)cc1	-7.4	35.8*	30.8*	0.7	1.7	-5.6
COc1ccc(/C=N/NC(=O)c2cc(C3CC3)[nH]n2)cc1OC	-3.5	-5.3	11.5	-1.9	-0.7	nt
Cc1ccc(Cn2ccc(=O)c(OCc3c(Cl)cccc3Cl)c2C)cc1	99.9	30.3*	-8.1	10.1	-3.0	7.4
N#Cc1c(Cl)nc(N/N=C/c2ccccc2)c(Cl)c1Cl	3.1	2.9	0.7	4.1	-0.4	nt
O=C(CSc1nc2ccccc2n1Cc1ccccc1)NN=C/C=C/c1ccccc1	nt	4.1	nt	nt	nt	nt
COc1ccc(NC(=S)NNc2ccc(S(=O)(=O)Nc3ccccc3C(=O)O)cc2[N+](=O)[O-])cc1	-8.0	32.8*	40.5*	2.3	-3.9	16.1
O=C(c1ccc(S(=O)(=O)c2ccccc2)cc1)N1CCc2ccccc2C1	1.6	34.8*	9.2	-1.6	-2.6	-16.5
COc1cccc(C(C(=O)NC2CCCC2)N2CCN(c3cc(C)ccc3C)CC2)c1OC (stereo unspecified)	nt	30.3*	nt	nt	nt	-4.9
COc1ccc(C(=O)CSc2nnc(-c3ccccn3)n2-c2ccccc2)cc1	nt	-6.5	nt	nt	nt	nt
COc1cccc(CNC(=O)CCC(=O)N2CCSc3ccccc32)c1OC	-7.1	20.5	-11.0	0.1	1.8	nt
CN(Cc1ccccc1)C(=O)OCc1cn(Cc2c(F)cccc2F)nn1	nt	-3.1	nt	nt	nt	nt
Nc1c2c(=O)[nH]c(O)cc2nn1-c1ccccc1	nt	62.8*	5.1	nt	3.6	-11.1
Nn1c(SCc2cccc3ccccc23)nnc1-c1cc(-c2ccc(Cl)cc2)n[nH]1	nt	-4.2	nt	nt	nt	nt
Cn1c(C(=O)N[C@@H](Cc2ccccc2)C(=O)O)cc2cc(F)ccc21	-4.8	15.0	-9.5	-0.8	8.4	nt
O=S(=O)(N=C1C=CC(=NS(=O)(=O)c2ccccc2)c2ccccc21)c1ccccc1	nt	71.6*	14.3	nt	1.0	68.3*
CNC(=O)c1ccc(-c2sc3nc(N4CCOCC4)c4c(c3c2N)CCCC4)o1	60.9	-56.6	11.0	-375.4	13.7	nt
Cc1ccc(S(=O)(=O)N2CCC(C(=O)N/N=C/c3cccn3C)CC2)cc1	-5.1	3.2	15.3	nt	-1.2	nt
O=C1Nc2cc(C(=O)NCC3CCCO3)ccc2S/C1=C/c1ccccc1F (stereo unspecified)	-2.4	30.7*	9.8	-10.5	-2.7	-22.8
COc1ccc(-c2c(Cc3ccccc3)nc(NC(=O)c3ccccc3)n2Cc2ccccc2)cc1	nt	6.0	nt	nt	nt	nt
